# In all, about 33,000 sequences were measured (“E-score (-0.5 to 0.5)”: median about -0.017, highest 2% from about 0.3 on). What follows is part of a selection rich in the highest values, with near analogues and random picks from the rest.
# Target: T1, Sut1 (UniProt P53032)
# T1 sequence: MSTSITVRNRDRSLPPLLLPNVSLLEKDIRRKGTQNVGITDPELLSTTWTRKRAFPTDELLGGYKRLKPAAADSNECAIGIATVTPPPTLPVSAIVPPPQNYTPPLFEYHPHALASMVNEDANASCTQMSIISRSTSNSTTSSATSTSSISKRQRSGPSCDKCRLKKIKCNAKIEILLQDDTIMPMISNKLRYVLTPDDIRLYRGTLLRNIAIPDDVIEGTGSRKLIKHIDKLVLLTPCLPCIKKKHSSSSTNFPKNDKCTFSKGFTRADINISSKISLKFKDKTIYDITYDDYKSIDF
# Test: PBM E-score (8-mer binding enrichment) (E-score (-0.5 to 0.5)); higher = stronger / more preferred TF binding
# Conditions: protein concentration: 200 nM; construct: GST-full length
# Procedure: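 Universal 'all 10-mer' protein binding microarrays (Agilent AMADID 015681) probed with GST-tagged S. cerevisiae TFs (full-length or DBD) made by in vitro transcription/translation (PURExpress), about 100-200 nM. Bound TF was detected with fluorescent anti-GST. Each ungapped 8-mer (which stands for itself and its reverse complement) is scored by the PBM enrichment score (E-score), a modified Wilcoxon-Mann-Whitney statistic from -0.5 to +0.5, computed with the Universal PBM Analysis Suite. Scale: above 0.35 generally sequence-specific binding.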
row,Sequence,PBM E-score
1,ATGCGGAG,0.259
2,ATACGGTG,0.0347
3,AATTCCGC,0.192
4,TGGAGCAA,-0.0175
5,AGATTCAT,0.0265
6,AATAATAG,0.157
7,AAATGATG,0.16
8,CGAGAATC,0.0357
9,AGACTTGA,0.0388
10,TCTCTGAA,-0.135
11,ATCCGTCA,0.0376
12,CCGGAAGA,0.312
13,TACTCGCA,0.0383
14,ATTTAACA,0.213
15,AAATCCGC,-0.0542
16,ATATCTCC,0.341
17,CGGAATAC,0.325
18,ACGCGGAT,0.0724
19,TCCGAGGA,0.34
20,CTCTTAAA,0.302
21,CTTTCAAA,0.302
22,GGTTCGGA,0.423
23,GCAGAATA,-0.0687
24,AATTCCGG,0.337
25,AGGCTGTG,-0.0562
26,ACGCATCA,-0.0138

row,Sequence,PBM E-score
1,CGACGGGC,-0.197
2,ACATTATC,0.102
3,AGCGGAGC,0.137
4,CCGGAAAA,0.37
5,CAATATAA,0.308
6,CTCATCCA,-0.124
7,CGAAAACC,0.0693
8,GGCCGGCC,-0.0421
9,ATAAGTTC,0.261
10,AGGACTGC,-0.334
11,CTTTAAAC,0.105
12,CGATGCTC,0.156
13,AATATATT,0.31
14,TAAAATAA,0.213
15,CACCCACG,-0.0788
16,AAACGGAT,0.209
17,TGTCCAAA,0.124
18,AGTTAATA,0.331
19,TCGGACAA,0.367
20,AAACCCGA,0.198
21,CCGGGAGC,-0.0765
22,ATTCTCCA,-0.0299
23,GTCGGAAA,0.355
24,TGAACCCA,-0.00171
25,ATGACTGC,0.00267
26,CCGGAGAA,0.397

row,Sequence,PBM E-score
1,ACCGTTAG,0.00367
2,AAACTAAT,0.292
3,GTAAGAAC,0.215
4,CTCGTTAA,0.1
5,GCTATATA,0.118
6,TACCGGAA,0.298
7,GATGGAGA,0.0416
8,AAATTTTA,0.125
9,ATTCTACC,0.0903
10,ATTACTCC,0.318
11,AGTGTATG,0.14
12,ACCCAGGA,-0.13
13,TAGTTAGA,0.169
14,CCCTGGGC,-0.324
15,CGGACTGA,0.298
16,CGCATAAG,-0.0216
17,GCGCCCGA,-0.17
18,CCAGGATC,-0.201
19,GACGCAGC,-0.199
20,CAGTCAAA,0.0987
21,GCGCCAGA,-0.088
22,CGATTCCC,-0.0189
23,CGTCCGGC,-0.0125
24,CCCCCGGA,0.0624
25,CTCCGCAG,0.364
26,GTCCGTGA,0.251

row,Sequence,PBM E-score
1,ATGTCCGG,0.451
2,ATACGGAC,0.374
3,AAATAACT,0.228
4,AGCCGGCG,-0.0364
5,GCGCGGAC,0.218
6,ACCGGCAA,-0.198
7,AATTCCGA,0.371
8,GAGAATGC,0.0169
9,CTTATGTA,0.16
10,CAGCGGGG,-0.149
11,ACCTCGGC,0.0761
12,ACACTTAC,0.0992
13,GCGCAGCA,-0.232
14,ATCTGCAG,0.0906
15,CGACTCCC,-0.211
16,CTAAATTA,0.24
17,GGCCGGCA,0.00533
18,CCGCGGAC,0.274
19,AGAAATTC,0.126
20,ACCTTGCC,-0.0123
21,AATCCGAA,0.159
22,ATATAACG,0.299
23,TCACTTCA,-0.0869
24,CTCGGAGA,0.419
25,CTAACCTA,0.0178
26,ATCGGTAG,0.0989

row,Sequence,PBM E-score
1,CTTAACAC,-0.122
2,GGCTTTCA,0.0417
3,CTTCGCTA,-0.0699
4,ATGCCGGA,0.325
5,AGCGGAGG,-0.201
6,AAGCCCTC,-0.213
7,CGATTCCG,0.314
8,GCCCATGA,-0.222
9,ATCATACA,0.314
10,ACTCGGAG,0.399
11,CAGACTAG,-0.288
12,CCCTCCGG,0.00905
13,CCCGGATA,0.123
14,CGAATATA,0.231
15,AAATAAGT,0.109
16,CTTGGAGA,-0.00672
17,CCGCGGAG,0.308
18,AATCGCAT,0.0231
19,AGAACCTC,-0.0985
20,AAAAACAA,0.316
21,ACGTAACT,0.009
22,AATAATTA,0.329
23,GCAGGGAA,0.0261
24,CAAGCCAA,-0.059
25,AACTATAA,0.204
26,AAAACGGA,0.244

row,Sequence,PBM E-score
1,CGATTGAG,-0.0533
2,GCTAAAAA,-0.0323
3,ACTCGAGT,0.0517
4,ATATTAAA,0.37
5,CCCGTTAA,-0.176
6,AGTATAAA,0.302
7,AAAATAAA,0.347
8,ATTTTTAA,0.249
9,ACTGCTCC,-0.0101
10,CCCTGGTA,-0.336
11,CTACAATA,0.181
12,CTGAGTGC,-0.199
13,ACTCAATG,0.104
14,AGAGCGCG,-0.155
15,CAATTCCC,0.072
16,CAACCCCC,-0.266
17,CATAATAA,0.131
18,AATTCCAA,0.21
19,ATTCCCTC,-0.233
20,GTGTCCGA,0.149
21,AACGGAGA,0.359
22,ACACTAGA,0.0902
23,AGTTTTTG,0.28
24,AGCCTTCC,-0.158
25,GCAACGCC,-0.114
26,CTGGATTA,0.0735

row,Sequence,PBM E-score
1,CGGCGGTA,0.14
2,CCGACACC,-0.0623
3,CACTAACG,-0.17
4,TCGAGAAA,0.103
5,AGTTAAGA,0.0414
6,AACGGACA,0.24
7,GTCTCCAA,-0.0301
8,AACTAGTC,0.0497
9,GCTTCGAC,-0.218
10,AGCATACA,0.187
11,AGTGGATG,-0.0759
12,ATTCCGCC,0.214
13,ATATAACC,0.0866
14,AACTCCCC,-0.0339
15,AACTAACT,0.175
16,GTTTTAAA,0.296
17,GACTCCTC,0.0705
18,CCCTGCTC,-0.0773
19,ATTCCGCG,0.18
20,ATTTCCGC,0.156
